In PubChem BioAssay (NCI):
Compounds without any hit were thinned out: in the full panel of roughly 79,000, 15% have a hit. Unmarked numbers belong to inactive results. No stated cut-off is given here; in the data, active means growth inhibition above about 70%; inactive means the rest.

assay: NCI Yeast Anticancer Drug Screen. Data for the mlh1 rad18 strain (AID 175); details: S. cerevisiae mlh1 rad18 strain growth inhibition; at 50.0 µM; active compounds read high
Outline: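 Test agents were incubated with a yeast strain of defined genotype (DNA damage repair defect). Inhibition of growth was derived by comparison with vehicle-exposed cultures.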

**Q.** With `CC(=O)Nc1cccc2ccc([N+](=O)[O-])cc12` as the molecule, how does the growth inhibition read?
**A.** 7.85%

**Q.** With `NC(=S)N/N=C/c1cc([N+](=O)[O-])ccc1O` as the molecule, how does the growth inhibition read?
**A.** -87.9%

**Q.** Which growth inhibition does the source give for `Brc1ncccn1` here?
**A.** 14.8%

**Q.** Which growth inhibition does the source give for `Cc1ccc(C)c(CNC(=O)NC(C)(C)C)c1` here?
**A.** -0.75%

**Q.** With `CCCCCCCCCCCCCCCCCC[N+](C)(C)Cc1c(Cl)c(Cl)c(Cl)c(Cl)c1Cl` as the molecule, how does the growth inhibition read?
**A.** 1.65%

**Q.** With `CC1C2CC(C/C2=N/O)C1(C)C` (stereo not drawn) as the molecule, how does the growth inhibition read?
**A.** 21.6%

**Q.** Which growth inhibition does the source give for `CC1(C(Cl)Cl)C=CC(=O)c2ccccc21` (stereo not drawn) here?
**A.** 4.9%

**Q.** Which growth inhibition does the source give for `Nc1ncnc2nc(N=Nc3ccc(S(=O)(=O)O)cc3)[nH]c12` here?
**A.** -6.75%

**Q.** With `Cc1ccc(C(C)(O)C2CC2)cc1` (stereo not drawn) as the molecule, how does the growth inhibition read?
**A.** 18.1%

**Q.** With `Cc1ccc(S(=O)(=O)OCC23CCC(CC2)CC3)cc1` as the molecule, how does the growth inhibition read?
**A.** -1.2%

**Q.** Which growth inhibition does the source give for `O=C(O)C(Cc1ccccc1)NS(=O)(=O)Cc1ccccc1` (stereo not drawn) here?
**A.** -2.15%

**Q.** For `OCCCNc1ncnc2[nH]ncc12`, which growth inhibition is on record?
**A.** 13.4%

**Q.** For `O=C(SCc1ccccc1)N(c1ccccc1)c1ccccc1`, which growth inhibition is on record?
**A.** 5.3%

**Q.** For `CCCOC(=O)c1cccnc1C(=O)OCCC`, which growth inhibition is on record?
**A.** -6.4%

**Q.** For `CCOC(=O)Cn1/c(=N/N=C(\C)c2ccc([N+](=O)[O-])o2)sc2cc(Cl)ccc21`, which growth inhibition is on record?
**A.** 3.35%

**Q.** For `O=C(Nc1ccc(Cl)cc1)Nc1nnc(-c2cccc(-c3nnc(NC(=O)Nc4ccc(Cl)cc4)o3)c2)o1`, which growth inhibition is on record?
**A.** 14%

**Q.** Which growth inhibition does the source give for `CC(C)(C)CC(C)(C)N(CSc1ccc2ccccc2c1)CSc1ccc2ccccc2c1` here?
**A.** 17.6%

**Q.** For `C#CC(C)(CC)OC(C)=O` (stereo not drawn), which growth inhibition is on record?
**A.** 20.3%
